Compound activity deposited in PubChem by National Center for Advancing Translational Sciences (NCATS).
D1 potentiator – Potentiators of Human D1 Dopamine Receptor: qHTS; 360,000 tested, 0.036% active; D(1A) dopamine receptor (Homo sapiens), P21728; potentiation, % at 10 µM; HEK293 TREx D1 cells, calcium flux, dopamine EC20 potentiation; in the data active = potentiation above about 30%; note: 0% is about no effect
Target sequence (P21728 whole entry, looked up): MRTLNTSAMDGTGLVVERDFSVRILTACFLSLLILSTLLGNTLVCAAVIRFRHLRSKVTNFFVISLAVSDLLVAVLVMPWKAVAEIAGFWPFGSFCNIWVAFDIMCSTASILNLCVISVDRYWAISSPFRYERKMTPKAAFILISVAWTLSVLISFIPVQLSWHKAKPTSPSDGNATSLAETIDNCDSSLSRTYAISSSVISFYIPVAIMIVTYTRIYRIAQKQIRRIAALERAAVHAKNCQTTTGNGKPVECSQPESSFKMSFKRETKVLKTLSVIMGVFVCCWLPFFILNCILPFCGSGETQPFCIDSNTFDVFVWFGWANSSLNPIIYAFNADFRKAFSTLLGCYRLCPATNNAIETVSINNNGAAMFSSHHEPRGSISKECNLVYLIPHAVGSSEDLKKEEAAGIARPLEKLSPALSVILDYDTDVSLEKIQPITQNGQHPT
DRD3 antagonist – qHTS of D3 Dopamine Receptor Antagonist: qHTS. AID 652054, 2013. D3R cells, DiscoveRx beta-arrestin luminescence, antagonist mode; active compounds read low. 360,000 tested, 2.5% active. max response, negative = inhibition, %; in the data active = max response below about -50%; inconclusive = no clear call, values can overlap the other calls; note: % is set by controls: 0 for no effect and ±100 for the full control effect
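Cells expressing the human receptor were seeded at 1500 cells/well, incubated overnight at 37 degrees C in 5% CO2, then exposed to library compounds with dopamine controls for 90 minutes at 37 degrees C before luminescent detection.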
D1 antag – Antagonist of Human D 1 Dopamine Receptor: qHTS; D(1A) dopamine receptor (Homo sapiens), P21728; HEK293 TREx D1 cells, calcium flux, dopamine EC80; active compounds read low; activity change, negative = inhibition, % at 10 µM; 360,000 tested, 3.2% active; in the data active = activity change below about -30%; note: % is set by controls: 0 for no effect and ±100 for the full control effect
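Antagonism measured as reduced calcium response to an EC80 dopamine addition following 180 s compound pre-read; cells were inducible HEK293 Trex D1 plated overnight at 30 C, read kinetically at 1 cycle/sec.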
DRD3 agonist – qHTS of D3 Dopamine Receptor Agonist: qHTS. D(3) dopamine receptor (Homo sapiens), P35462. D3R DiscoveRx beta-arrestin cells, luminescence, 90 min. max activation, %. 410,000 tested, 0.58% active; in the data active = max activation above about 30%; note: 0% is about no effect
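Agonist mode: compounds and dopamine controls were applied to plated cells for 90 min at 37 degrees C after an overnight attachment at 1500 cells/well. Luminescent read-out followed 30 - 60 minutes at room temperature with DiscoveRx detection reagent.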
D1 agonist – Allosteric Agonists of the Human D1 Dopamine Receptor: qHTS; activation, % at 2 µM; HEK293 T-REx D1 cells, calcium flux, agonist mode; D(1A) dopamine receptor (Homo sapiens), P21728; AID 504660, 2011; 360,000 tested, 1% active; in the data active = activation above about 30%; note: 0% is about no effect
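Inducible HEK293 T-REx D1 cells, force-coupled to calcium signalling, were plated at 4000 cells/well with tetracycline and held overnight at 30 C. After no-wash calcium dye loading, compound-evoked calcium rise over 180 s flagged agonists.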
An asterisk follows results filed as active; ? = inconclusive; · = not tested or not shown. Hits are enriched below; roughly 6.1% of the tested compounds scored in any of these assays.

SMILES	D1 potentiator	DRD3 antagonist	D1 antag	DRD3 agonist	D1 agonist
CC(C)Cn1c(=S)[nH]c2cc(C(=O)NCc3ccccc3F)ccc2c1=O	-5.8	0.5	-33.1*	-3.5	13.6
O=C(C(=Cc1ccccc1)CN1CCCCC1)c1ccccc1	·	-91.4*	·	-23.1	·
Cc1nn(CCc2nn[nH]n2)c2nc(C(F)(F)F)cc(C(F)(F)F)c12	-3.9	21.4	-4.1	3.2	5.7
CN1CCN(c2ccc(CNC(=O)c3ccc(-c4ccc(F)c(F)c4)c4ccoc34)cc2)CC1	·	-66.5*	·	-12.6	·
O=C(CSC1=NCCN1)Nc1cccc([N+](=O)[O-])c1	-3.1	-64.5*	3.0	-15.2	6.2
Cn1c(SCC(=O)N2c3ccccc3Sc3ccccc32)nc2ccccc21	0.9	-12.6	-8.7	2.7	6.2
O=C(Nc1ccc(C(=O)NCCCN2CCN(c3ccccc3)CC2)cc1)C1=CSCCO1	-7.5	-73.0*	-38.7*	-6.8	35.5*
COc1ccc(C(CNc2ncnc3sc(C)c(C)c23)N(C)C)cc1 (stereo unspecified)	-2.7	-71.1*	10.5	-14.4	1.1
COc1cc(NC(=O)OCc2ccccc2)c2ncccc2c1	·	16.3	·	34.4*	·
Cc1cc(C(=O)COC(=O)C2=NNC(=O)CC2)c(C)n1-c1cccc(C(F)(F)F)c1	-2.1	19.7	-16.9	40.5*	9.1
COc1cc(/C=C2\SC(=S)N(NC(=O)c3ccc(O)c(OC)c3)C2=O)ccc1O	5.4	-74.9*	26.2	-16.1	73.3*
CCCCCc1c(C)c(C#N)c2nc3ccccc3n2c1-n1ccnc1C	-0.2	0.5	14.8	-7.1	-0.2
CC1(C)O[C@@H]2[C@H](O1)[C@@H](CO)O[C@H]2n1cnc2c(N)ncnc21	-0.9	5.0	-0.9	5.1	0.0
CCOC(=O)CCCCC(=O)c1[nH]c(=O)[nH]c1CSc1nnc2c3cc(Br)ccc3n(C)c2n1	-1.4	·	-33.3*	·	2.9
CCc1ccc2c(c1)CCCN2C(=O)c1ccccc1C(=O)O	-2.4	-67.9*	4.6	-50.1	0.4
COc1ccc(-n2c(=O)c3ccc(C(=O)NCc4ccc(C)cc4)cc3n(Cc3ccc(C)cc3)c2=O)cc1	-0.7	·	11.6	0.9	3.7
COc1ccc(NC(=O)N(CCN2CCCC2)Cc2cc3cc(OC)c(OC)cc3[nH]c2=O)cc1	5.0	?	4.5	-2.5	1.2
Cc1cc(CNCc2cn(C)nc2-c2ccc(Oc3ccccc3)cc2)on1	-1.9	3.5	2.0	-3.9	0.5
CN1/C(=C/C=C(C#N)C#N)C(C)(C)c2ccccc21	11.6	3.6	5.3	-6.9	116.1*
CCCCNC(=O)c1ccc2c(OCC)n(CCCC)nc2c1	-2.7	22.8	-1.0	5.4	0.4
Cc1cc(C(=O)C(C)OC(=O)C2=NNC(=O)CC2)c(C)n1-c1ccc(OC(F)F)cc1 (stereo unspecified)	-6.3	0.0	-11.2	0.0	6.9
CCCCc1ccc(N/C(N)=N/c2nc(C)cc(C)n2)cc1	3.7	18.2	-7.9	16.3	63.5*
O=C(Nc1ccc(Cl)cc1)c1cncs1	-6.7	4.8	-47.0*	1.3	1.1
O=C(NCC(c1cccs1)S(=O)(=O)c1cccs1)c1ccc(C(F)(F)F)cc1 (stereo unspecified)	-3.5	·	·	4.7	4.1
OCCN(CCO)c1nc(N2CCCCC2)c2nc(N(CCO)CCO)nc(N3CCCCC3)c2n1	7.7	-6.3	-39.0*	-1.3	318.5*
SMILES	D1 potentiator	DRD3 antagonist	D1 antag	DRD3 agonist	D1 agonist
O=C(COc1ccccc1Cl)N(Cc1cccc(F)c1)C1CCS(=O)(=O)C1 (stereo unspecified)	1.1	·	-8.2	1.9	-1.3
O=C(NCC(c1ccco1)N1CCN(c2ccccc2F)CC1)C(=O)NC1CCCC1 (stereo unspecified)	-6.6	19.7	0.8	36.0*	2.0
CSc1ccc(S(=O)(=O)NCC(=O)OCC(=O)N2CCCCC2C)cc1[N+](=O)[O-] (stereo unspecified)	1.5	-0.9	-7.3	3.2	1.3
Cc1ccc(C)c(NC(=O)c2ccc(CN3CC(=O)N4CCCCC4C3=O)cc2)c1 (stereo unspecified)	0.5	·	14.8	-11.9	-0.2
COc1cccc(-c2ccc3c(N)c(C(=O)Nc4ccc(Cl)cc4F)sc3n2)c1	-2.1	·	-30.6*	4.3	7.5
CCOC(=O)C1=C(C)NC(=O)CC1c1cc(OC)c(OC)cc1Br (stereo unspecified)	-1.1	16.7	4.6	4.4	3.2
CCc1cc(=O)oc2cc(C)c(CN3CCCC(C)C3)c(O)c12 (stereo unspecified)	3.8	-28.5	-12.7	-24.3	-1.6
Cc1nn2c3c(cnc2c1-c1ccc(Cl)cc1)C(=O)CC(c1ccco1)C3 (stereo unspecified)	0.3	-51.6*	-12.3	0.1	5.5
O=C1CCC[C@@H]2C[C@@]3(C[C@@H]4CCN1[C@H]24)Nc1cc([N+](=O)[O-])ccc1NC3=NC1CCCCC1	·	?	·	-42.9	·
O=C(NCCc1ccccc1Cl)c1ccc(Cn2c(=O)c3cccn3c3cccnc32)cc1	0.8	·	-12.6	12.5	3.2
CN1CCN(CCOCCOc2ccc(Br)cc2Cl)CC1	-8.2	-61.2*	1.9	-20.1	4.9
COc1ccccc1OCCCCNCCO	-17.9	-13.5	-11.9	-6.7	0.0
COC(=O)c1ccc(NC(=O)CSc2nc(C)cc(C)c2C(=O)Nc2ccccc2)cc1	-1.1	·	-0.7	5.2	27.7
N#Cc1nc(Nc2cc(F)cc(F)c2)nc(Nc2cc(F)cc(F)c2)n1	-2.3	·	-20.2	·	2.1
O=C(O)Cc1sc(N/N=C\c2ccncc2)nc1-c1ccccc1	-7.0	1.1	-4.3	-5.5	31.2*
O=C(Nc1c(-c2ccccc2)[nH][nH]c1=O)c1ccc(-c2ccccc2)cc1	·	-21.8	·	-14.3	·
CCOC(=O)c1c(C)c(-c2ccccc2)n(CC(=O)Nc2cc(C)ccc2OC)c1C	-2.0	·	8.5	0.1	-0.1
COc1cccc(OC)c1OCCN1CCN(C(c2ccccc2)c2ccccc2)CC1	-11.9	-108.8*	-27.8	-5.5	5.2
CN1CCN(C(=O)/C=C/c2ccc([N+](=O)[O-])o2)CC1	-3.2	-2.3	-31.5*	-0.6	0.2
FC(F)(F)c1cnc(NNC(=S)Nc2ccccc2Cl)c(Cl)c1	-4.7	-75.5*	-33.4*	-17.0	26.3
COc1ccc(N(C)S(=O)(=O)c2cccc3cccnc23)c(OC)c1	-6.1	33.8	-14.8	30.7*	0.8
COC(=O)c1c(-c2ccc(OC)cc2)sc2ccc(-c3ccc4c(c3)OCO4)cc12	·	1.1	·	4.5	·
COc1ccc(CCNC/C=C/c2ccccc2)cc1	·	-58.7*	·	-16.6	·
O=C(CCCn1c(=O)[nH]c2cc(Cl)ccc2c1=O)NCCCN1CCN(c2ccc(F)cc2)CC1	-12.1	-21.0	-65.6*	-14.6	-1.3
O=C(OCc1ccc(Br)cc1)c1cccnc1Cl	0.8	-11.1	-12.0	6.1	2.9
